Sampled rows, rich in hits. Any-hit rate of the full collection: about 3.5%.
GPR151 activ – human GPR151 activation; Q8TDV0; PathHunter beta-arrestin GPR151 cells, luminescence; activation, % at 11.2 µM; 650,000 compounds, 1% hits; in the data active means activation above about 4.9%;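 further: 0% = median of compound wells and 100% = cells with positive control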
MITF inh – inhibitors of human MITF | O75030 | AlphaScreen MITF homodimerization, bead proximity signal | inhibition, % at 2.6 µM | 650,000 compounds, 0.91% hits | AID 1259374; in the data active means inhibition above about 50%;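 further: 0% = vehicle wells with protein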
TEAD-YAP inh – TEAD-YAP interaction inhibition. HEK-TIYL cells, TEAD-Gal4/YAP UAS-luciferase luminescence. inhibition, % at 9.12 µM. 640,000 compounds, 1.4% hits. AID 1259422; in the data active means inhibition above about 32%;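 further: 0% = median of test compound wells and 100% = reference inhibitor wells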
FBW7 activator – human FBW7 E3 ligase activation, primary screen. Q969H0. AlphaScreen FBW7–phospho-cyclin E peptide binding, activator screen. normalized activity (activation), % at 26.1 µM. 650,000 compounds, 0.13% hits; in the data active means normalized activity above about 1.9%;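 further: purified mutant Fbw7 with reduced substrate affinity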
Target sequence (Q969H0 whole entry, looked up): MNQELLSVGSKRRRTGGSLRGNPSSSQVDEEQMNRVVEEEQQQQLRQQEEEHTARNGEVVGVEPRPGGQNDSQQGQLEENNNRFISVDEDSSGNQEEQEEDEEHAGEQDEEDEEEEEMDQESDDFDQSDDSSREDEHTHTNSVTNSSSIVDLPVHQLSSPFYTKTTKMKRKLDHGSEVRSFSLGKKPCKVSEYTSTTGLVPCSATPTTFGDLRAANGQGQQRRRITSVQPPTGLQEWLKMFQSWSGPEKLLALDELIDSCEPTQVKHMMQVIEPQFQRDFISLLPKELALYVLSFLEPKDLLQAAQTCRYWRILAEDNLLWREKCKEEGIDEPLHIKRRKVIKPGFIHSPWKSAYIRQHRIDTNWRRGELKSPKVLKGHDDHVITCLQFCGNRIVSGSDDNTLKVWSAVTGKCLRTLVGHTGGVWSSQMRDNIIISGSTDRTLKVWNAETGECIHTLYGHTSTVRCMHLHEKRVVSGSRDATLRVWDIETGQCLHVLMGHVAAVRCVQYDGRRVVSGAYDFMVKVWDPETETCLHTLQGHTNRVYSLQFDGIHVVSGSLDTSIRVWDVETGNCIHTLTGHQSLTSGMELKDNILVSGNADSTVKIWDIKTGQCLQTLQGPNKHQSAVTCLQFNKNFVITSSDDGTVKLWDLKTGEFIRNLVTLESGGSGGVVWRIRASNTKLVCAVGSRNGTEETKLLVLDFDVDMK
MITF confirm – confirmation of human MITF inhibitors; 4,700 compounds, 16% hits; AlphaScreen MITF homodimerization, biotin/His-MITF beads; AID 1259372; shares compounds with MITF inh; inhibition, % at 2.6 µM;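 active means inhibition above a cutoff derived from the DMSO control wells, cut at about 28% in these data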;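 further: 0% = MITF dimer wells with DMSO only; inhibitors lower the bead chemiluminescence by keeping MITF from dimerizing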
AS interf DR – counter-screen: compounds optically interfering with AlphaScreen; AlphaScreen optical interference counterscreen, cell-free; shares compounds with MITF inh; 480 compounds, 6% hits; IC50, µM; call rule not given here
AlphaScreen intf2 – AlphaScreen optical interference, counter-screen. shares compounds with MITF inh. LysRS AlphaScreen counterscreen, signal interference, triplicate. inhibition, % at 2.6 µM. 4,700 compounds, 7.6% hits;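 active means inhibition above a cutoff derived from the DMSO control wells, cut at about 30% in these data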
The depositor's hits bear a star; . = no result shown.

SMILES	GPR151 activ	MITF inh	TEAD-YAP inh	FBW7 activator	MITF confirm	AlphaScreen intf2	others
CN(C)c1ccc(NC2CC(=O)N(c3ccc(F)cc3)C2=O)cc1 (stereo not given)	0.1	1.4	-5.5	0.0	.	.
COc1ccccc1CN1CCOCC1	-1.5	58.5*	11.2	0.0	-5.6	-7.9
C/C(=N/NC(N)=O)c1cc(C(C)(C)C)cc2c1CCC2(C)C	2.3	5.1	-11.4	0.1	.	.
CC1CCC(N2CCN(Cc3ccco3)CC2)CC1 (stereo not given)	0.5	71.1*	7.9	0.0	27.5*	11.5	AS interf DR=>6.25
COc1cc(/C=C2\SC(=Nc3ccccc3)NC2=O)ccc1O	-0.6	13.1	2.1	0.1	.	.
Cc1[nH]c2ccccc2c1C(=O)C(C)OC(=O)Cc1ccc2c(c1)OCCO2 (stereo not given)	0.7	3.1	6.7	0.4	.	.
COc1c(O)cc(O)cc1O	-2.2	71.8*	-14.1	0.3	60.2*	-1.4	AS interf DR=>6.48
Cn1nnnc1SCC1=C(C(=O)O)N2C(=O)C(N)C2SC1 (stereo not given)	-1.4	37.2	3.3	0.0	.	.
CCCNS(=O)(=O)c1cc2c(cc1Cl)NC(=O)CO2	-0.1	2.0	-7.7	0.1	.	.
CCOC(=O)N1CCN(S(=O)(=O)c2ccc(C(=O)Nc3ccc(-c4nc5ccc(C)cc5s4)cc3)cc2)CC1	-0.1	53.3*	-3.7	0.2	-21.5	-1.7
Clc1ccccc1CN1CCN(C2CCCCC2)CC1	1.3	65.4*	-14.6	0.1	12.9	15.0
FC(F)SCc1ccc(CNC2CCN(Cc3ccccc3)CC2)o1	1.0	53.8*	0.6	0.1	15.4	18.7
Cc1cc(C)n2nc(CC(=O)NCCC(C)C)nc2n1	-1.3	7.8	6.7	0.8	.	.
COCCn1c(=S)[nH]c2cc(C(=O)Nc3ccccn3)ccc2c1=O	-1.4	76.8*	-15.2	-0.1	-22.5	-2.0
Cc1cc(C)cc(NC(=O)c2cnn3ccccc23)c1	-0.4	14.4	-42.5	0.1	.	.
Cc1cc(C)n(C(=O)/C=C/c2ccc(Br)cc2)n1	0.3	55.4*	-6.5	-0.1	6.8	16.1
COc1ccccc1NC(=O)CN1CCN(Cc2nc3ccccc3n2C)CC1	-1.0	67.2*	-8.5	-0.7	9.5	13.9
COc1ccc(CNC(C)c2ccccc2)cc1Cl (stereo not given)	-1.1	-13.7	-0.7	-0.1	.	.
COc1ccc(S(=O)(=O)N2CCN(Cc3ccccc3Br)CC2)cc1	-0.8	17.9	4.3	0.2	.	.
CCCS(=O)(=O)N1CCN(Cc2ccccc2[N+](=O)[O-])CC1	1.4	40.8	-10.0	-0.1	.	.
Cc1cccn2c(=O)c3c(nc12)CCN(C(=O)Nc1cccc(C(F)(F)F)c1)C3	-0.6	50.6*	7.0	0.0	7.2	17.3
O=c1[nH]c(/C=C/c2ccco2)nc(O)c1[N+](=O)[O-]	0.1	83.3*	2.4	-0.7	67.0*	-6.6	AS interf DR=>6.48
O=C(c1ccccc1)N1CCC(N2CCN(Cc3ccccc3)CC2)CC1	-2.3	83.1*	10.8	0.4	4.6	-2.0
CC(C)CC(=O)N1CCC(c2nc3c(nnn3Cc3ccccc3Cl)c(=O)[nH]2)CC1	-0.2	0.3	-4.3	-0.2	.	.
O=C(O)C(NS(=O)(=O)c1ccc([N+](=O)[O-])cc1)c1ccccc1 (stereo not given)	2.5	15.8	4.3	0.0	.	.
SMILES	GPR151 activ	MITF inh	TEAD-YAP inh	FBW7 activator	MITF confirm	AlphaScreen intf2	others
c1ccc(CN2CCC(NCc3ccncc3)CC2)cc1	-1.0	62.5*	-0.8	0.0	8.0	12.9
O=C(c1cccc(Cl)c1)N1CCN(Cc2ccccc2F)CC1	2.0	59.2*	5.7	0.1	6.7	7.4
C/C(=N\Nc1nc2ccccc2[nH]1)c1ccccn1	-4.8	105.2*	74.2*	-1.4	110.3*	99.4*
CN(C)c1cccc(Nc2cc(C(=O)NCCc3ccc(O)cc3)c3ccccc3n2)c1	0.8	69.8*	0.4	0.1	-2.8	3.0
Cc1ccn2cc(-c3cccc(NC(=O)c4ccccc4)c3)nc2c1	-1.6	5.8	-51.9	0.3	.	.
CC(C)CC(=O)N1CCN(Cc2ccccc2[N+](=O)[O-])CC1	0.4	56.2*	-10.4	0.1	11.3	23.6
COc1cccc(-n2c(CN3CCSCC3)n[nH]c2=S)c1	3.8	38.1	-1.7	0.1	.	.
Cc1ccc(NC(=O)/C(=C\c2ccc([N+](=O)[O-])o2)NC(=O)c2ccc(Cl)cc2)cc1	0.3	14.8	0.4	-0.4	.	.
COc1ccc(C(=O)C2CCN(C(=S)NCC3CCCO3)CC2)cc1 (stereo not given)	-0.9	85.5*	9.6	1.2	12.3	8.3
CC(=O)c1cccc(NC(=O)c2ccc(C)cc2)c1	-1.0	2.1	-35.3	-0.1	.	.
COc1ccc(C2CC(=O)c3c(ccc4ccccc34)N2)cc1 (stereo not given)	-1.2	11.2	0.1	0.0	.	.
O=C(c1ccco1)N1CCN(Cc2ccncc2)CC1	-0.7	82.5*	-1.3	-0.5	6.8	27.3
O=C(NCCc1ccccc1)c1ccc(Br)cc1	-3.5	-23.0	14.4	-0.1	.	.
FC(F)(F)c1ccccc1CN1CCN(Cc2ccc3ccccc3c2)CC1	1.2	83.1*	5.9	-0.2	18.5	22.7
COc1cccc(N2CCN(C(=O)c3ccccc3[N+](=O)[O-])CC2)c1	0.6	-2.2	18.4	0.0	.	.
NNC(=O)c1ccccc1S(N)(=O)=O	0.9	-14.1	-4.2	-0.1	.	.
O=C1NC(=O)/C(=C\c2ccc(O)cc2O)S1	0.7	82.7*	-22.7	-0.1	81.2*	-5.6	AS interf DR=>6.48
O=C(CSc1nc2c(c(=O)n1-c1cccc(C(F)(F)F)c1)SCC2)Nc1ccccc1C(F)(F)F	1.7	14.7	-5.4	0.0	.	.
Cc1ccc2c(c1)NC(=O)C(N1CCOCC1)(C(F)(F)F)O2 (stereo not given)	-0.3	59.1*	1.5	0.1	7.1	14.2
O=C1CCCC2=C1C(c1ccc(Cl)cc1)NC(=S)N2 (stereo not given)	2.4	5.8	17.1	-0.1	.	.
Nc1ccn([C@@H]2O[C@H](CO)[C@@H](O)C2O)c(=O)n1 (stereo not given in full)	-1.6	-14.6	-29.5	0.0	.	.
O=C(CCCn1c(=S)[nH]c2ccc(Br)cc2c1=O)NCc1ccccc1Cl	-0.7	-3.6	10.1	-0.1	.	.
O=C(NNc1ncnc(NNC(=O)c2ccncc2)c1[N+](=O)[O-])c1ccncc1	-8.4	64.9*	2.9	-1.2	66.2*	100.3*
CCOc1cc(CNCCO)cc(Br)c1OCc1ccc(F)cc1	0.4	-15.0	-5.6	-0.1	.	.
CCOC(=O)c1oc2ccccc2c1NC(=O)C1CCCCC1	-0.4	9.9	-3.7	1.1	.	.
COC(=O)[C@@H](NC(=O)c1cc(COc2c(F)cccc2F)on1)c1ccccc1	1.1	13.3	-1.4	-0.2	.	.
O=C(NC1CCCCC1)c1ccc2c(c1)OCO2	-0.4	-0.6	-17.8	-0.2	.	.
CCOC(=O)CCCCC(=O)c1[nH]c(=O)[nH]c1C	-1.5	115.4*	-3.5	-0.6	118.5*	98.6*

Screening results: PubChem BioAssay, The Scripps Research Institute Molecular Screening Center
